A selection: hits, their analogues and other compounds. The true share with any hit is near 18%.
LDHA block: qHTS assay for inhibitors of human lactate dehydrogenase; purified LDHA, NADH/diaphorase-resazurin fluorescence; stronger effect = lower value; activity change, % (values are at about 110 or 230 µM); 480,000 compounds, 0.15% hits; in the data active means activity change below about -30%; inconclusive means mostly about -25% to -30%
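Human LDH5 at 2 nM final in Tris HCl pH 7.4 with 0.06 mM NADH and 0.2 mM pyruvate, reacted 5 minutes at room temperature. Remaining NADH coupled via diaphorase/resazurin; resorufin fluorescence read at 0 and 20 minutes, normalized to enzyme-free and DMSO wells.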
RORgamma inh: qHTS for inhibitors of ROR gamma transcriptional activity; Nuclear receptor ROR-gamma (Mus musculus), P51450; 310,000 compounds, 5.4% hits; Potency, µM (top dose mostly 53.6 µM), most hits filed as inhibitors; Drosophila S2 Gal4-RORgamma UAS-luciferase reporter, 20 h; AID 2551, 2010; further: nearly all actives have a fitted effect of over 60% in size
Target sequence (P51450 whole entry, looked up, the tested form may be a part): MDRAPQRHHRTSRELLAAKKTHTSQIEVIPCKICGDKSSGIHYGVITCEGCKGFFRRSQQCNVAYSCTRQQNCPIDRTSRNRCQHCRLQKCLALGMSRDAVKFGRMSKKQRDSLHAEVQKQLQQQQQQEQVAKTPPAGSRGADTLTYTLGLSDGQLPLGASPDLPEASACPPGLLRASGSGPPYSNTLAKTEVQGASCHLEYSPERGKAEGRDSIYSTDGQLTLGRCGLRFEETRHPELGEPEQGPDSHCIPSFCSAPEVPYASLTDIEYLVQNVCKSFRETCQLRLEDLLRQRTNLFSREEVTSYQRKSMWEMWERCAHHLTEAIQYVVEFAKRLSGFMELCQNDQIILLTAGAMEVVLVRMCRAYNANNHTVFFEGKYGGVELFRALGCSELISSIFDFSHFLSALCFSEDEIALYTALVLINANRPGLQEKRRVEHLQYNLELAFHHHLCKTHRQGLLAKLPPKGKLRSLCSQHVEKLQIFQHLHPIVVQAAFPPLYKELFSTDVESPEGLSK
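ROR gamma transcriptional activity was tracked as Gal4-UAS luciferase output in stably transfected Drosophila Schneider cells, with compound added 1 hr before 700 uM copper sulfate induction and a 20 hr ambient-temperature incubation.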
TDP1 cell noCPT: qHTS for Inhibitors of human tyrosyl-DNA phosphodiesterase 1 (TDP1): qHTS in cells in absence of CPT; AID 686978, 2013; 420,000 compounds, 15% hits; Potency, µM (highest dose often 46.2 µM), hits mostly inhibitors; DT40 Tdp1-/- hTDP1 cells, no CPT, ATP luminescence, 48 h; further: nearly all actives have a fitted effect of over 55% in size
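Compound effects on proliferation are scored in DT40 Tdp1-/-;hTDP1 cells in the absence of CPT. ATP levels (CellTiter-Glo luminescence) are recorded after a ≥48 hr, 37 °C incubation.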
IL1B secr inh: qHTS for Inhibitors of Inflammasome Signaling: IL-1-beta AlphaLISA Primary Screen | THP-1 LPS/ATP IL-1B secretion, AlphaLISA, 16 h; stronger effect = lower value | activity change, % at 57.5 µM | 360,000 compounds, 4.7% hits; in the data active means activity change below about -50%; inconclusive means mostly about -30% to -49%
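THP-1 cells pretreated 1 hr with compounds (up to 57.5 uM final), then stimulated with LPS (250 ng/mL final) plus ATP (1.25 mM final); secreted IL-1B measured by AlphaLISA after 16 hr, decreased signal indicating inhibition.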
DT40 TDP1 CPT: qHTS for Inhibitors of human tyrosyl-DNA phosphodiesterase 1 (TDP1): qHTS in cells in presence of CPT | chicken DT40 Tdp1-/-;hTDP1 cells + 20 nM CPT, ATP luminescence, 48 h | Potency, µM (doses to about 46.2 µM), hits mostly inhibitors | 420,000 compounds, 12% hits | AID 686979, 2013; further: nearly all actives have a fitted effect of over 55% in size
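Chicken DT40 Tdp1-/- cells complemented with human TDP1, 400 cells/well, exposed to compounds plus 20 nM camptothecin for at least 48 h at 37 C; viability read as ATP content by CellTiter-Glo luminescence.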
VP16 counter: VP16 counterscreen qHTS for inhibitors of ROR gamma transcriptional activity; Drosophila S2 Gal4-VP16 UAS-luciferase, luminescence, 20 h; Potency, µM (series often up to 53.6 µM), actives largely listed as inhibitors; 310,000 compounds, 3.5% hits; AID 2546, 2010;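 further: Gal4-VP16 expression switched on by copper sulfate through the metallothionein promoter; nearly all actives have a fitted effect of over 50% in size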
Hits are given with their value; – = inactive; ? = inconclusive; · = no result given; ! = not confirmed by another sample. Unless noted, the call rests on the fitted dose curve; in most records, active means well fitted curve in the direction sought with a large enough effect; inconclusive means small, poorly fitted or top-dose-only effect, or another doubt; inactive means no such curve, though single readings can be large; an effect the other way counts as inactive or inconclusive.

SMILES | LDHA block | RORgamma inh | TDP1 cell noCPT | IL1B secr inh | DT40 TDP1 CPT | VP16 counter
CC(C)(C)NC(=O)NCCc1ccccc1 | – | – | – | – | – | –
O=C(CNC(=O)c1ccco1)N=Nc1c(O)n(CCc2ccccc2)c2ccccc12 | – | – | 3.7µM | – | 5.2µM | –
COc1ccc(-c2oc3cccnc3c2C#CC2(O)CCCCC2)cc1 | – | 7.08µM | 23.1µM | -55.7 | ? | ?
COc1cc2c(cc1OC)C1C(=O)c3c(O)cc4c(c3OC1CO2)C=CC(C)(C)O4 (stereo not drawn) | · | 6.31µM | 0.411µM | · | 0.651µM | 0.891µM
Oc1ccc(/C=N/n2c3ccccc3c3ccccc32)cc1 | – | – | 16µM | – | ? | –
CC(C)c1nc(C(=O)N2CCc3c([nH]c4ccccc34)C2c2ccccn2)cs1 (stereo not drawn) | – | – | – | -63.5 | – | –
CCOC(=O)C1=C(COC(=O)CNS(=O)(=O)c2ccc(C)cc2)NC(=O)NC1C (stereo not drawn) | – | – | – | – | – | –
CCCc1nn(C)c2c(=O)[nH]c(-c3cc(S(=O)(=O)N(CCO)CCO)ccc3OCC)nc12 | – | – | – | – | ? | –
c1ccc2c(c1)C(=Nn1c3ccccc3c3ccccc31)c1ccccc1-2 | – | · | · | · | · | ·
COc1ccc(-c2csc3ncnc(Nc4ccc(O)cc4)c23)cc1 | – | – | ? | – | ? | –
CCCC(=O)Nc1ccc(C(=O)NNC(=S)NC(=O)c2cccs2)cc1 | – | 10µM | ? | – | ? | –
COc1cc(C#Cc2c(C=O)n(C)c3ccccc23)cc(OC)c1 | – | · | 23µM | – | ? | ·
CCc1ccc(NC(=O)Nc2cccs2)cc1 | – | – | 15µM | – | 21µM | –
Cc1cccc2c1NC(=O)/C2=C\C(=O)c1cccs1 | – | 7.1µM | 4.6µM | -122 | 4.6µM | ?
CCOc1ccc(S(N)(=O)=O)cc1-c1nc2c(C(C)(C)C)nn(C)c2c(=O)[nH]1 | – | – | ? | ? | ? | –
CC(=O)c1cccc(NC(=S)NC(=O)Cc2ccc(Cl)cc2)c1 | – | 10µM | – | – | – | ?
O=C(Nc1cccc2ccccc12)/C(=C/c1ccc([N+](=O)[O-])cc1)NC(=O)c1ccccc1 | – | – | 21µM | – | 8.2µM | –
CC(C)CC1Nc2ncnc(N3CCN(c4ccccn4)CC3)c2N(Cc2ccccc2)C1=O (stereo not drawn) | – | · | ? | -56! | ? | ·
O=C(COC(=O)CC12CC3CC(CC(C3)C1)C2)Nc1ccc(F)c([N+](=O)[O-])c1 | – | · | · | · | · | ·
NS(=O)(=O)c1ccc(N=Cc2c(O)c3ccccc3oc2=O)cc1 | – | – | – | – | – | –
Cc1cc(C)c2c(c1)/C(=C/C(=O)c1ccc(Br)s1)C(=O)N2 | – | – | 3.7µM | -106 | 4.6µM | –
Cc1ccc(CN2C(=O)C(CC(C)C)Nc3ncnc(N4CCN(c5ccccc5)CC4)c32)cc1 (stereo not drawn) | – | · | 21µM | ? | 15µM | ·
CCn1c(C)nc2cc(C(=O)N/N=C/c3cccc(O)c3O)ccc21 | – | 2.2µM | 9.2µM | – | 15µM | 11µM
COc1ccc(NC(=O)c2cc3c(C)nn(-c4ccccc4)c3s2)c(OC)c1 | – | · | ? | · | ? | ·
COc1cc(C(=O)NCC2(c3ccccc3)CCCC2)cc(OC)c1OC | – | – | 14.6µM | – | 14.6µM | –
SMILES | LDHA block | RORgamma inh | TDP1 cell noCPT | IL1B secr inh | DT40 TDP1 CPT | VP16 counter
Cc1ccc(-c2ccc(OCC(=O)Nc3ccc(C(=O)N(C)C)cc3)cc2)cc1 | – | · | · | · | · | ·
COc1ccccc1CN(C)C(=O)c1cc(-c2cccs2)nc2ccccc12 | – | – | 16µM | – | ? | –
NCc1csc(NC(=O)Nc2cccc(Cl)c2)n1 | – | · | ? | – | ? | ·
CCCN(CCC)C(=O)Cn1c(=O)n(-c2ccc(CC)cc2)c(=O)c2c3c(sc21)CCC3 | – | · | 16.4µM | · | ? | ·
CCOc1ccccc1C1N=C(c2ccc(OC)cc2)CC(c2ccccc2O)N1 (stereo not drawn) | – | – | 16.4µM | – | 20.6µM | –
COc1ccc(C(=O)NCC(O)CN2CCOCC2)cc1[N+](=O)[O-] (stereo not drawn) | – | – | – | – | – | –
O=C(CSc1nc2cc(Cl)ccc2s1)NC(=O)NCc1ccco1 | – | ? | ? | – | – | –
Cc1ccc(-c2nc3c(c(=O)[nH]c(=O)n3CC(C)C)n2CC(C)C)cc1[N+](=O)[O-] | – | – | 29µM | – | ? | –
COc1cccc(-c2nc(NCCN3CCOCC3)c3ccccc3n2)c1O | – | – | 18µM | – | 15µM | –
CCCn1c(CCC(=O)Nc2ccc(C)c(Cl)c2)nc2cccnc21 | – | · | ? | · | ? | ·
CCOc1ccc(-c2[nH]ncc2-c2ccc(Br)cc2)c(O)c1 | – | · | · | · | · | ·
Cc1ccsc1/C=C(/C#N)C(=O)c1ccccc1 | – | · | · | · | · | ·
CSc1cccc(NC(=O)c2ccc3c(c2)CCC3)c1 | – | · | · | · | · | ·
CCOC(=O)/C(=N\Nc1ccccc1Cl)N1CCN(C)CC1 | – | – | ? | -58 | ? | –
O=C(NCCCCCCNC(=O)c1ccccc1O)c1ccccc1O | – | – | 20.6µM | – | ? | ?
CCOC(=O)/C=C/C(=O)N1CCN(C(=O)/C=C/C(=O)OCC)CC1 | – | – | 21µM | -100 | ? | –
Cc1ccnc(OC(C(=O)O)C(OCc2ccccc2)(c2ccccc2)c2ccc(C(F)(F)F)cc2)n1 (stereo not drawn) | – | – | ? | – | 20.6µM | –
CCCCCCN1C[C@@H](O)[C@H](n2cc(C3CC3)nn2)C[C@@H]1c1ccc(OC)cc1 | – | · | ? | – | ? | ·
Cc1ccc(Nc2cc(C)nn2-c2nc(C)cc(=O)[nH]2)cc1 | – | 0.18µM | 0.56µM | -110 | 0.79µM | 0.63µM
COCCNC(=O)c1ccc(CS(=O)(=O)c2ccc(Cl)cc2)o1 | – | – | – | – | – | –
CC(=O)c1cccc(NC(=S)Nc2ccn(Cc3cccc4ccccc34)n2)c1 | – | 2.8µM | ? | – | ? | 5µM
Cc1ccc2c(c1)N(C(=O)CCC(=O)NCc1ccccc1)CC(C)O2 (stereo not drawn) | – | – | – | – | – | –
O=c1cc(CSc2nnc(Nc3ccccc3F)s2)nc2sccn12 | – | – | 23µM | – | ? | –
CCn1c(SC(C)C(=O)c2ccc(Br)cc2)n[nH]c1=O (stereo not drawn) | – | · | · | · | · | ·
Cc1ccc(-c2cnc(CCC(=O)N(C)CC(=O)Nc3ccccc3Br)o2)cc1 | – | · | · | · | · | ·
c1ccc(CSC2=NNC(c3ccccn3)S2)cc1 (stereo not drawn) | – | – | 0.164µM | – | 0.0058µM | –
Cc1cccc(NC(=O)CSc2nnc3scc(-c4ccccc4)n23)c1 | – | · | 21µM | · | ? | ·
COC(=O)c1c(C)[nH]c(C(=O)COc2ccc3c(-c4ccccc4)cc(=O)oc3c2)c1C | – | · | · | · | · | ·
CC(C)(C)c1ccc(C(=O)Nc2ccc(NC(=O)c3ccc(Cl)c(Cl)c3)cc2)cc1 | – | · | 15µM | · | 12µM | ·

Assay outcomes from PubChem.
